Screens: PubChem, National Center for Advancing Translational Sciences (NCATS)
Most compounds without a hit are left out; they make up all but 6.7% or so of the library.
MCF10A rerep: A quantitative high throughput screen for small molecules that induce DNA re-replication in MCF 10a normal breast cells; MCF 10A DNA re-replication, Hoechst nuclear intensity, 48 h; Potency, µM (series often up to 46.1 µM), inactives show at the highest dose activity, positive = re-replication, most hits filed as activators; 350,000 tested, 2.9% active; also: % of control where 0% means no effect; nearly all actives have a fitted effect of over 50% in size
KB-3-1 tox: qHTS assay for MDR1-selective chemotherapeutics: Primary screen using the parental adenocarcinoma cell KB-3-1; 400,000 tested, 1.4% active; KB-3-1 viability, CellTiter-Glo ATP luminescence, 72 h; Potency, µM (titrated, usually from 46.1 µM), most hits filed as cytotoxic; also: % is scaled to controls: 0 for no effect and ±100 for the full control effect; nearly all actives have a fitted effect of over 60% in size
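KB-3-1 cells, DMEM (no phenol red) + 10% FBS; compound by pin transfer, 72 h, 37 °C. Readout: CellTiter-Glo luminescence after 10 min. Data normalized, curve-fitted.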
KB-V1 MDR tox: qHTS assay for MDR1-selective chemotherapeutics: Primary screen using the drug-selected MDR subline cells KB-V1 | KB-V1 MDR cells viability, CellTiter-Glo, 72 h | Potency, µM (highest dose often 46.1 µM), most hits filed as cytotoxic | 400,000 tested, 3.4% active | AID 1347076, 2019; also: % is scaled to controls: 0 for no effect and ±100 for the full control effect; nearly all actives have a fitted effect of over 60% in size
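Luminescent ATP read-out (CellTiter-Glo, 10 min) measures survival of drug-selected KB-V1 MDR cells after 72 h, 37 degrees C compound exposure. Medium: phenol-red-free DMEM, 10% FBS. Values from fitted concentration-response curves.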
SW480 rereplic: A quantitative high throughput screen for small molecules that induce DNA re-replication in SW480 colon adenocarcinoma cells. SW480 DNA re-replication, Hoechst DNA content imaging, 48 h. 340,000 tested, 1.8% active. Potency, µM (doses to about 46.1 µM), for the others: top-dose re-replication activation, hits mostly activators. AID 624297, 2012; also: % of control where 0% means no effect; nearly all actives have a fitted effect of over 55% in size
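Hoechst fluorescence of nuclei (405 nm excitation, 500-530 nm emission) measured by plate-scanning imager after 48 hr compound exposure at 37 C; re-replication scored as increased number of nuclei with elevated intensity.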
PINK1 expr mod: A Quantitative High throughput Screen to Identify Chemical Modulators of PINK1 Expression; 410,000 tested, 0.2% active; Potency, µM (doses to about 76.6 µM), for the others: at the top dose activation (PINK1 increase), usual class: activators; AID 624263, 2012; PINK1 immunofluorescence, high-content cytometry, 24 h; active = well fitted activation curve with a large enough effect; inconclusive = small, poorly fitted or top-dose-only effect; cell line not stated here; also: % of control where 0% means no effect; nearly all actives have a fitted effect of over 65% in size
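Fluorescence from anti-PINK1 antibody, together with nuclear and cell stains, was scanned on a laser-scanning cytometer. Before staining, stable-line cells were incubated 24 hours with compounds at 5 concentrations; primary antibody 12 h at 10 degrees C.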
* marks the source's active call; other numbers are inactive results; ! = repeats disagree; [ ] = dose if it differs, or a comment. Unless noted, calls follow the shape of the dose curve; as a rule, active = well fitted curve in the direction sought with a large enough effect; inconclusive = small, poorly fitted or top-dose-only effect, or another doubt; inactive = no such curve, though single readings can be large; an effect the other way counts as inactive or inconclusive. Potency is read from the fitted curve at half-maximal effect.

Cc1cc(C(=O)CSc2nnc(-c3ccccc3)n2C)c(C)n1C was read as MCF10A rerep -1%, KB-3-1 tox inactive, KB-V1 MDR tox 7.3µM*, SW480 rereplic -8% and PINK1 expr mod 4%[38.3 µM].
CN(C)c1ccc(C=c2c3ccccc3n3c2cc(-c2ccc(Cl)cc2)[n+]3C)cc1 was read as MCF10A rerep 26%, KB-3-1 tox 7.3µM*, KB-V1 MDR tox inactive, SW480 rereplic inconclusive and PINK1 expr mod 1%.
`O=C(CSc1nc2ccccc2[nH]1)NC1CCCc2ccccc21` (configuration not stated) gave MCF10A rerep 13%, KB-3-1 tox inactive, KB-V1 MDR tox inactive, SW480 rereplic 0% and PINK1 expr mod 0%.
For COc1ccc(C(=O)CSc2nnc(CNc3ccc(C)cc3C)n2Cc2ccco2)cc1 the results were MCF10A rerep 26%, KB-3-1 tox inconclusive, KB-V1 MDR tox 3.7µM*, SW480 rereplic 0% and PINK1 expr mod -1%.
Screening Cc1cc(C)c2nc(-c3ccccn3)cc(C(=O)NCc3ccc(S(N)(=O)=O)cc3)c2c1 returned MCF10A rerep 13µM*, KB-3-1 tox inactive, KB-V1 MDR tox inactive, SW480 rereplic -2% and PINK1 expr mod 0%.
`Cn1c(SCC(=O)NCc2ccccc2)nc2ccccc21` gave MCF10A rerep 14%, KB-3-1 tox inactive, KB-V1 MDR tox 15µM*, SW480 rereplic -4% and PINK1 expr mod 2%.
`CCOc1ccccc1NC(=O)c1oc2ccccc2c1NC(=O)C1CCCO1` (configuration not stated) gave MCF10A rerep 8%, KB-3-1 tox inactive, KB-V1 MDR tox 21µM*, SW480 rereplic 7% and PINK1 expr mod 5%.
Screening Cc1c(Cl)cccc1-c1ccc(C(=O)Nc2ccc(F)cc2)o1 returned KB-3-1 tox inactive, KB-V1 MDR tox inactive and PINK1 expr mod inconclusive.
Screening CNCC(=O)c1c[nH]c2ccccc12 returned KB-3-1 tox inactive, KB-V1 MDR tox inactive and PINK1 expr mod 0%.
`O=C1/C(=C/c2cccnc2)CC/C1=C\c1cccnc1` gave MCF10A rerep inconclusive, KB-3-1 tox inconclusive, KB-V1 MDR tox inactive, SW480 rereplic 5% and PINK1 expr mod 5%.
For COc1ccc(C(CNC(=O)COc2ccccc2C)N2CCOCC2)cc1 (configuration not stated) the results were MCF10A rerep 0%, KB-3-1 tox inactive, KB-V1 MDR tox 18µM*, SW480 rereplic 3% and PINK1 expr mod inconclusive.
CCSc1nc2c(c(=O)[nH]c(=O)n2C)n1Cc1ccc(Cl)cc1 was read as MCF10A rerep 5%, KB-3-1 tox inconclusive, KB-V1 MDR tox 7.3µM*, SW480 rereplic 0% and PINK1 expr mod 16%.
For COc1ccc(S(=O)(=O)N2CCCOC2CNC(=O)C(=O)NCCc2ccco2)cc1C (configuration not stated) the results were MCF10A rerep inconclusive, KB-3-1 tox 6.5µM*, KB-V1 MDR tox inactive, SW480 rereplic 18µM* and PINK1 expr mod 9%.
Screening CC(C)n1c(=O)c2ccccc2n1Cc1cn(Cc2cccnc2)nn1 returned KB-3-1 tox inactive, KB-V1 MDR tox inactive and PINK1 expr mod 0%.
CCOc1ncccc1C(=O)Nc1ccccc1C(=O)NCc1ccc2c(c1)OCO2 was read as MCF10A rerep inconclusive, KB-3-1 tox inactive, KB-V1 MDR tox 5.2µM*, SW480 rereplic 13% and PINK1 expr mod -2%.
`CCOc1ccc(CCNC(=O)CSc2nnnn2-c2ccccc2Cl)cc1OCC` gave KB-3-1 tox inactive, KB-V1 MDR tox inconclusive and PINK1 expr mod 1%.
`COc1ccc(OC)c(Nc2nc(N)nc(CCl)n2)c1` gave MCF10A rerep 29µM*, KB-3-1 tox inactive, KB-V1 MDR tox inconclusive, SW480 rereplic 2.6µM* and PINK1 expr mod 1%.
